Here are results for 96 compounds from PubChem BioAssay AID2314 (National Center for Advancing Translational Sciences (NCATS), 2010).

Structures are written as SMILES. “And” between values parts separate entries of the source, which are not always exact repeats. Identical values can stand only once. In all, about 300,000 compounds went through this assay and about 37,000 (12%) were called active. Only a selection was taken, and actives are over-represented in it overall. Unmarked numbers belong to inactive results. Cut-off read from the data, not from the text of the source: active = max response mostly above about 13% (no sharp cut-off); inactive = mostly below about 14%.

The nature of this experiment: Cycloheximide Counterscreen for Small Molecule Inhibitors of Shiga Toxin. Note: read at 38.3 µM for the half of the compounds with a filed dose; 0% is about no effect. The conditions noted are these: cell reporter, cycloheximide protein synthesis inhibition counterscreen; hits give high values.
As for `CC1CCCN(S(=O)(=O)c2ccc(N(C(=O)c3cnccn3)C(C(=O)NC3CCCCC3)c3cccs3)cc2)C1` (stereo unspecified), the max response is -3.46%.

On to `O=C(CCl)Nc1ccc(Sc2ccc(NC(=O)CCl)cc2)cc1`, for which the max response was 24.3% (active).

Take `COCCCN1C(=O)c2ccc(C(=O)Nc3ccc(OC)cc3OC)cc2C1=O`: the max response was 0.803%.

For `Cc1ccc(NC(=O)Nc2cccnc2)cc1`, the max response was 24.6% (active).

Regarding `O=C(NCCc1cccc(F)c1)C1CCCN(c2nc3ccccc3s2)C1` (stereo unspecified), the max response was -3.33%.

With `O=C1N=C2SCCN2/C1=C\c1c(Cl)cccc1Cl`, the max response was 1.23%.

In the case of `Cc1ccc(C(=O)OC(C)CN2CCOCC2)cc1` (stereo unspecified), the max response was 16.8%.

Take `C=CCC1(C#N)C(=S)NC(C)=C(C(=O)OCC)C1c1ccccc1` (stereo unspecified): the max response was -1.77%.

For the compound `Cc1ccc(C(=O)Nc2nnc(-c3cccs3)s2)cc1C`, the max response is 13.9%.

Consider `CCCC[C@H]1COCCS(=O)(=O)N1Cc1cccc(Cl)c1`, for which the max response is 0.203%.

With `O=C(Nc1cccc([N+](=O)[O-])c1)Nc1ccc(Cl)cn1`, the max response was -1.76%.

On to `CCCCn1c(N)c(N(CCC(C)C)C(=O)c2ccc([N+](=O)[O-])o2)c(=O)[nH]c1=O`, for which the max response is -1.97%.

With `CS(=O)(=O)c1ccc2nc(NC(=O)C3C4C=CC(C4)C3C(=O)O)sc2c1` (stereo unspecified), the max response was 2.94%.

Consider `O=C(NCc1cccnc1)C12CC3CC(CC(C3)C1)C2`, for which the max response was -4.42%.

Turning to `C=CCN(c1ccc(C(=O)Nc2cc(C)cc(C)c2)cc1)S(C)(=O)=O`, the max response is 12.7% (active).

For `O=C(NCCCN1CCCCC1)C1CC(=O)N(CCc2ccccc2)C1` (stereo unspecified), the max response was 3.29%.

As to `CCN(C(=O)c1cc([N+](=O)[O-])ccc1NCc1cccnc1)c1ccccc1`, the max response was -3.46%.

In the case of `CCN1C(=O)c2cccc3c(S(=O)(=O)Nc4ccccc4O)ccc1c23`, the max response is 9.32%.

`Cc1ccc2c(c1)c1ncn(Cc3ccc(F)cc3)c(=O)c1n2C`: the max response is -2.24%.

In the case of `CCOC(=O)c1cc2c(=O)[nH]c(C(Cl)(Cl)Cl)nc2o1`, the max response is 7.51%.

For the compound `CCOC(=O)c1cccc(NC(=O)CCc2nnc3ccc(N4CCOCC4)nn23)c1`, the max response was 0.592%.

As to `CC(=O)c1cccc(NC(=S)N2CCCC2)c1`, the max response was 0.199%.

In the case of `CSc1ccc(CN2C(=O)NC3(CCCCCC3)C2=O)cc1`, the max response was -3.95%.

As to `CCOc1ccc(Nc2nc(Cc3nnc(SCC(=O)c4ccc(C)cc4)o3)cs2)cc1`, the max response is -3.13%.

Regarding `COc1ccc(/C=C2\SC(=O)N(CCC(=O)NCCCn3ccnc3)C2=O)cc1`, the max response was 18.8% (active).

Regarding `CCOc1ccc(NC(=O)CN2CCN(CC(=O)Nc3ccc(OC)cc3)CC2)cc1`, the max response is -1.52%.

As for `COc1ccc(NS(=O)(=O)c2cc(NC(=O)CC(=O)c3ccc([N+](=O)[O-])cc3)ccc2C)cc1`, the max response is -3.18%.

Turning to `CCc1c(C)nc(N)n2c(SCC(=O)NC3CCCCC3)nnc12`, the max response is 11.5%.

Regarding `CCN(CC)CCN1C(=O)C(=O)/C(=C(/O)c2cnn(-c3ccccc3)c2C)C1c1cccs1` (stereo unspecified), the max response is 49.4% (active).

Regarding `COC(=O)CCCC1=CC2=C(c3ccccc3)C(=O)C(C)(OC(=O)C3CCCC3)C(=O)C2=CN1c1ccc(OC)cc1` (stereo unspecified), the max response is -2.86%.

As to `Cc1cc(C)cc(N(CC(=O)NC2CCCC2)C(=O)CCC(=O)Nc2nccs2)c1`, the max response was -5.07%.

Regarding `O=C(Cc1ccc(-n2c(=O)c3sccc3n(Cc3ccc(F)cc3)c2=O)cc1)NCc1ccco1`, the max response is -2.83%.

As for `Cc1ccc2c(c1)c1ncn(CCC3=CCCCC3)c(=O)c1n2C`, the max response is -3.65%.

`CCOC(=O)N1CCN(C(=O)COCc2cc(-c3ccc4c(c3)OCO4)on2)CC1`: the max response was 9.44%.

Consider `COc1ccc2nc(/N=C(\N)NC(=O)Nc3ccccc3)nc(C)c2c1`, for which the max response was 21.4% (active).

Take `COCC1CCCN(C(=O)c2ccc3oc(C(C)C)nc3c2)C1` (stereo unspecified): the max response is 12.4%.

For the compound `CCn1c(/C=C/Nc2ccccc2)[n+](CC)c2ccc(C(=O)OCC(F)(F)F)cc21`, the max response is -3.17%.

`C=CCn1c(SCC(=O)NC)nnc1C12CC3CC(CC(C3)C1)C2`: the max response was -1.24%.

Turning to `Cc1cccc(C(=O)N2CCN(S(=O)(=O)N3CCCCC3)CC2)c1`, the max response is -2.15%.

As for `Clc1ccc(C2=CSC3=Nc4cccc5cccc(c45)N23)cc1`, the max response was 11.3% (active).

Regarding `O=C(NC1CCCC1)C(NS(=O)(=O)c1ccc(Br)s1)c1ccccc1` (stereo unspecified), the max response was 7.24%.

Regarding `Cc1ccc(-n2ncc(C(=O)NC3CC3)c2C2CCN(C(=O)OC(C)(C)C)CC2)c(C)c1`, the max response is 5.17%.

`COc1ccc(Cl)cc1CSc1ncn[nH]1`: the max response is 1.38%.

`Cn1nnc2cc(C(=O)NCCC3=CCCCC3)ccc21`: the max response is 36.9% (active).

`CCOc1cc(/C=C(\C#N)c2nc(-c3cccs3)c(NC(C)=O)s2)ccc1O`: the max response was 1.82%.

Turning to `COc1ccc(C(C(=O)NC2CCCCC2)N(C(=O)Cc2c[nH]c3ccccc23)c2ccccc2)cc1OC` (stereo unspecified), the max response is -2.16%.

`O=C(NCc1ccco1)c1sc2cccc(F)c2c1Cl`: the max response was 24.8% (active).

Consider `O=C(CN1CCN(c2ncc(C(F)(F)F)cc2Cl)CC1)Nc1ccc2c(c1)OCO2`, for which the max response is 2.27%.

In the case of `O=C(c1ccco1)N1CCN(c2cccc(Cl)c2)CC1`, the max response was 23.2% (active).

`CC(C)CC[n+]1ccn(C2=C([O-])c3ccccc3C(=O)/C2=N\S(=O)(=O)c2ccccc2)c1`: the max response is -1.98%.

Turning to `Cc1cnc(NC(=O)CSc2nnc(-c3ccc(Cl)cc3Cl)n2N)s1`, the max response is 24.6% (active).

With `COc1ccc(-c2cc(C(=O)n3cnc4ccccc43)c3ccccc3n2)cc1`, the max response is 16.1%.

For the compound `O=C(NNC(=S)NC(=O)c1cn(-c2ccccc2)nc1-c1ccccc1)c1ccncc1`, the max response was 2.78%.

As to `CC(C)CNC(=S)Nc1ccc(F)cc1`, the max response is -3.91%.

For the compound `CCOC(=O)C1C(c2ccc(Cl)cc2)NC(=S)NC1(O)C(F)(F)F` (stereo unspecified), the max response is -4.55%.

As for `COC(=O)c1cc(CNC(=O)CC(C)c2ccccc2)ccc1OC` (stereo unspecified), the max response is 0.629%.

As to `Cc1ccc(-n2ncc3c(Nc4cccc(C(=O)O)c4)ncnc32)cc1`, the max response is 45.3% (active).

Consider `COc1ccc2cc(C(=O)O)n(CC(=O)c3ccccc3)c2c1`, for which the max response was -1.7%.

For `CCN(CC)CCC(c1ccc2c(c1)OCO2)c1c(OC)cc(OC)c2c(-c3ccccc3)cc(=O)oc12` (stereo unspecified), the max response was -5.1% and -16.4%.

For `CC(C)n1c(O)c(N=Nc2ccccn2)c2ccccc21`, the max response is 4.74%.

As to `Cc1noc(C)c1C(=O)NCCc1ccc(S(N)(=O)=O)cc1`, the max response is -1.04%.

As for `CC(=O)c1ccc(N2CCN(C(=O)C3CCN(S(=O)(=O)c4ccc5c(c4)CC(C)N5C(=O)C4CC4)CC3)CC2)cc1` (stereo unspecified), the max response is -0.93%.

Regarding `COc1ccccc1CN(C)C(=O)c1cc2ccccc2o1`, the max response is 7.81%.

As to `CN(C)c1ccc(/C=N/NC(=O)c2ccc(Cn3cc(Br)cn3)o2)cc1`, the max response is 56.4% (active).

For `COC(=O)c1sccc1NC(=O)c1cc(OC)c(OC)c(OC)c1`, the max response is 1.99%.

As for `CCOC(=O)c1ccc(NC(=S)N2CCN(c3ccccn3)CC2)cc1`, the max response is -2.76%.

`O=C(NNC(=O)C1CCCC1)c1ccc(F)cc1`: the max response was -5.73%.

On to `CCOC(=O)CC1(NC(=O)c2cc(COc3cncc(Cl)c3)on2)CCCCC1`, for which the max response was 11.2% (active).

Regarding `O=C(NC(=S)Nc1cccc(-c2ccc(CO)o2)c1)c1cccs1`, the max response is 12.5%.

For `Cc1nnc(SCc2ccc(C(=O)c3ccc(Cl)cc3)o2)n1-c1ccccc1`, the max response was 6.81%.

For the compound `O=S(=O)(c1cccc(S(=O)(=O)N2CCC(n3nnc4ccccc43)CC2)c1)N1CCCCC1`, the max response was -11.1%.

As for `Cc1nc(C(=O)Nc2ccc(Cl)cc2)sc1C1(C)CC(c2ccccc2)=NO1` (stereo unspecified), the max response is 9.03%.

Consider `CC1(C)CC(N2CCN(C(c3ccccc3)c3ccccc3)CC2)=CC(=[N+]2CCCCC2)C1`, for which the max response was -1.68%.

For `CCCc1nc2c(c(=O)c3ccccc3n2C)c(=O)n1-c1cc(C)cc(C)c1`, the max response was -0.943%.

Turning to `O=C(Nc1cccc([N+](=O)[O-])c1)c1ccc2c(c1)OCO2`, the max response was 36.2% (active).

On to `Cc1nc2cc(NC(=O)NCc3ccccc3)ccc2o1`, for which the max response is 21.4% (active).

As to `O=S(=O)(Cc1nnnn1-c1ccc(Br)cc1)c1ccc(F)cc1`, the max response was -2.53%.

For the compound `Cn1c(COc2ccc(Cl)cc2)nc2ccccc2c1=O`, the max response was 31.5%.

As to `O=C(Nc1ccc2nc3n(c(=O)c2c1)CCCCC3)c1ccccc1Cl`, the max response was 23% (active).

Regarding `O=C(Nc1ccccc1N1CCCCC1)c1cccc(F)c1`, the max response is 3.77%.

Consider `O=C1c2cccc3c([N+](=O)[O-])ccc(c23)C(=O)N1CC1CCCO1` (stereo unspecified), for which the max response is 20%.

Consider `COc1ccc(CS(=O)/C(Cl)=C(/Cl)C(=O)Nc2ccc(OC)nc2)cc1` (stereo unspecified), for which the max response was -16.6%.

`Cc1ccc(C(=O)CNc2ccc(F)cc2)cc1`: the max response is 13.3% (active).

On to `CCCOc1ccc2c3c(c(=O)oc2c1OCCC)CCC3`, for which the max response was -3.41%.

In the case of `N#Cc1c(-c2cccs2)nc(SCC(=O)c2ccc(Br)cc2)[nH]c1=O`, the max response was 2.73%.

With `Cn1nc(C(F)(F)F)c(C(=O)Nc2cccc(C(F)(F)F)c2)c1SCc1ccc(Cl)cc1`, the max response was -3.55%.

As to `O=c1[nH]c(N2CCOCC2)nc2ccccc12`, the max response was -4.42%.

Take `N/C(=N\OC(=O)CCC1CCCCC1)c1ccccn1`: the max response is 38.6% (active).

With `Cn1c(CCC(=O)OCC(=O)NCc2ccccc2Cl)nc(=O)c2ccccc21`, the max response was -1.91%.

In the case of `O=C(N/N=C/c1cccc([N+](=O)[O-])c1)C1CC(=O)N(c2ccc(Br)cc2)C1` (stereo unspecified), the max response was 0.637%.

For the compound `Cc1ccc(S(=O)(=O)c2nc(NCCCn3ccnc3)sc2Cl)cc1`, the max response was -2.37%.

For the compound `O=C(c1cc(-c2cccs2)on1)N1CCCCC1`, the max response is 50.6% (active).

For `CC1(C)CC(CNCCC(c2ccc(F)cc2)c2ccco2)CCO1` (stereo unspecified), the max response was 0.614%.

For the compound `CC(=O)N1CCN(CC(=O)Nc2ccc(SC(F)F)cc2)CC1`, the max response was -7.31%.

For `COC(=O)c1cc(N2CCNCC2)nc2ccccc12`, the max response is -0.723%.

For the compound `Cc1sc2ncn(CC(=O)NCCCC(=O)N(C)Cc3ccccc3)c(=O)c2c1C`, the max response was 0.104%.
